According to PubChem BioAssay:
The source made the active and inactive calls. No rule for the calls is given here.

What follows are compounds tested against Pantothenate synthetase (Mycobacterium tuberculosis (strain ATCC 25618 / H37Rv)) (UniProt P9WIL5) (assay: Coupled enzyme confirmation of inhibitors against recombinant Mtb PanC (AID 375;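 also: 0% = full reaction with vehicle and 100% = no enzyme background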)). Settings: coupled enzyme assay; at 10 µM, hits give high values.
Pantothenate synthetase (Mycobacterium tuberculosis (strain ATCC 25618 / H37Rv)), sequence (P9WIL5 whole entry, looked up): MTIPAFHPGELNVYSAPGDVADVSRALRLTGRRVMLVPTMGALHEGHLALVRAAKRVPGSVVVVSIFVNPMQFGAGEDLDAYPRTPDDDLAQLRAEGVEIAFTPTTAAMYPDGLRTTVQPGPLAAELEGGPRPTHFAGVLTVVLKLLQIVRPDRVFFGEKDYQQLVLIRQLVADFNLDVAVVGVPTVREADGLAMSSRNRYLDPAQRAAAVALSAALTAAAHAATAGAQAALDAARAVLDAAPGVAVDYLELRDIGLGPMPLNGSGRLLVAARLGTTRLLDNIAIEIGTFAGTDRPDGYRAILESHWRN

Row | Compound | inhibition
1 | O=C1c2ccccc2C(=O)N1CCCn1nnc(-c2ccc(N3CCOCC3)cc2)n1 | 3% (inactive)
2 | O=C(Nc1ccc(CN2CCOCC2)cc1)c1cc2ccccc2oc1=O | 4% (inactive)
3 | Cc1cc(NC(=O)c2cccc(S(=O)(=O)N3CC(c4ccccc4)CC3=O)c2)no1 (stereo not given) | 2% (inactive)
4 | COC(=O)c1cccc(S(=O)(=O)N2CCN(c3nc4ccccc4s3)CC2)c1 | 2% (inactive)
5 | CCCc1cc(C(=O)Nc2sc3c(c2C#N)CCC3)no1 | 7% (inactive)
6 | Cc1ccc(N2CC(C(=O)Nc3nnc(C)s3)CC2=O)cc1 (stereo not given) | 6% (inactive)
7 | CCc1nn(CC(=O)N2CCN(Cc3ccc4c(c3)OCO4)CC2)c(=O)c2cc3occc3n12 | 5% (inactive)
8 | COC(=O)CCC(=O)Nc1cccc(Cl)c1 | 0% (inactive)
9 | CC(=O)OCC(=O)[C@@]1(OC(C)=O)[C@@H](C)C[C@H]2[C@@H]3C[C@H](F)C4=CC(=O)C=C[C@]4(C)[C@@]3(F)[C@@H](O)C[C@@]21C | 0% (inactive)
10 | O=C(COC(=O)C1(c2ccccc2F)CCCC1)NC1CCS(=O)(=O)C1 (stereo not given) | 3% (inactive)
11 | CSc1ccc(Cn2nnc(C(=O)NCc3ccccc3)c2N)cc1 | 0% (inactive)
12 | Cc1cc(NC(=O)CSc2nnc(C3CC3)n2C)no1 | 0% (inactive)
13 | COC(=O)Nc1sccc1C(=O)Nc1sccc1C(=O)OC | 0% (inactive)
14 | Cc1cccc(-c2nnc(SCC#N)n2-c2cccc(Cl)c2)c1 | 0% (inactive)
15 | O=C(Nc1cccnc1)Nc1ccc2c(c1)OCO2 | 0% (inactive)
16 | O=C(CCn1nc(-c2ccccc2)ccc1=O)N1CCCC1 | 0% (inactive)
17 | Cc1cc(C)n(-c2ccc(N3CCOCC3)nn2)n1 | 0% (inactive)
18 | CN(C1CCCCC1)S(=O)(=O)c1ccc(NC(=O)c2ccco2)cc1 | 0% (inactive)
19 | Cc1nc2sc(C(c3cccs3)N3CC(C)CC(C)C3)c(O)n2n1 (stereo not given) | 0% (inactive)
20 | CCCCn1c(SCC(=O)Nc2ccc(OC)cc2)nc2ccc(N3CCOCC3)cc2c1=O | 0% (inactive)

Row | Compound | inhibition
21 | c1ccc(CSc2nnc(-c3cccs3)n2Cc2ccco2)cc1 | 0% (inactive)
22 | CN(c1ccccc1C(=O)N1CCN(c2cccc(Cl)c2)CC1)S(C)(=O)=O | 0% (inactive)
23 | CC(=O)OCC(=O)[C@@]12OC(C)(C)O[C@@H]1C[C@H]1[C@@H]3C[C@H](F)C4=CC(=O)C=C[C@]4(C)[C@@]3(F)[C@@H](O)C[C@@]12C | 1% (inactive)
24 | Cn1nnnc1SCC(=O)NC1CCCCC1 | 0% (inactive)
25 | Cc1cc2c(c(=O)n1C)C(Cc1ccccc1)C(C#N)=C(N)O2 (stereo not given) | 3% (inactive)
26 | COc1cccc(CNC(=O)C2CCN(S(=O)(=O)c3ccc(F)cc3)CC2)c1 | 8% (inactive)
27 | C=CCn1c(SCn2nnc3ccccc3c2=O)nnc1-c1ccc(Br)cc1 | 2% (inactive)
28 | CCc1ccc2oc(-c3cc(N)ccc3Cl)nc2c1 | 2% (inactive)
29 | O=C1CCc2cc(S(=O)(=O)N3CCC(C(=O)NCc4ccccn4)CC3)ccc2N1 | 0% (inactive)
30 | Nc1nc(-n2cnnc2)nn1-c1ccccc1 | 0% (inactive)
31 | CC1CN(CC(O)COc2ccc(C(C)C)cc2)CC(C)O1 (stereo not given) | 0% (inactive)
32 | CC1CCN(Cc2ccc(-c3nn[nH]n3)cc2)CC1 | 0% (inactive)
33 | CC(=O)c1c(C)nc(C)nc1NC(=O)Cc1ccccc1 | 0% (inactive)
34 | CN(C)/C=C(\C#N)c1nc2ccccc2[nH]1 | 0% (inactive)
35 | COc1ccc(C(O)Cn2c(=N)n(CCCN(C)C)c3ccccc32)cc1 (stereo not given) | 0% (inactive)
36 | COc1ccccc1NC(=O)NC1(C(=O)N2CCC(O)CC2)CCCCC1 | 0% (inactive)
37 | Cn1c(=O)[nH]c(=O)c2c1nc(CN1CCN(c3cccc(Cl)c3)CC1)n2CCc1ccccc1 | 4% (inactive)
38 | Cc1nc(C)c(C(=O)C2=C(O)C(=O)N(CCN3CCOCC3)C2c2cccnc2)s1 (stereo not given) | 13% (inactive)
39 | Nc1nc(NCc2ccco2)nn1-c1ccccc1 | 0% (inactive)
40 | O=C(Nc1cccnc1)c1cc2c(ccc3ccccc32)o1 | 0% (inactive)
